VACV mCherry inh – vaccinia inhibition (mCherry reporter); Vaccinia virus mCherry reporter infection, fluorescence; Potency, µM (series often up to 36.5 µM), actives largely listed as inhibitors; hit rate 0.63% among 310,000; AID 720579; calls by dose curve; tested in A549 cells; also: nearly all actives have a fitted effect of over 35% in size
Lassa entry inh – inhibitors of Lassa virus binding or cell entry; Lassa virus pseudotype entry inhibition, cell reporter; Potency, µM (titrated, usually from 37.9 µM), usual class: inhibitors; hit rate 1.2% among 300,000; calls by dose curve; tested in HEK293 cells; also: nearly all actives have a fitted effect of over 50% in size
VACV Venus inh – vaccinia inhibition (Venus reporter); Vaccinia virus Venus reporter expression, fluorescence; Potency, µM (titrated, usually from 36.5 µM), hits mostly inhibitors; AID 720580; hit rate 0.46% among 330,000; calls by dose curve; tested in A549 cells; also: nearly all actives have a fitted effect of over 30% in size
Marburg entry inh – Marburg virus entry inhibition | hit rate 1.8% among 300,000 | Potency, µM (doses to about 37.8 µM), actives largely listed as inhibitors | Marburg virus pseudotyped entry inhibition, cell reporter; calls by dose curve; tested in HEK293 cells
Each line names hits and unclear results; the compound was inactive in the other large screens; ! = a repeat was not active. Only some compounds are listed: those with a hit (about 2.5% of all), similar ones and a draw of the others.

Cc1ccc(C(=O)Nc2ccc3c(c2)OCCO3)cc1	Lassa entry inh 2.8µM, Marburg entry inh inconclusive
C[N+]1(CC(=O)c2ccc3ccccc3c2)CCOCC1	none (no result: Lassa entry inh, Marburg entry inh)
CCCCNC(=O)c1ccc(CS(=O)(=O)c2ccc(C)cc2)o1	Lassa entry inh 15.8µM, Marburg entry inh inconclusive
CC1CCN(CCCn2c(SCC(=O)Nc3ccccc3Cl)nc3ccccc3c2=O)CC1	Lassa entry inh 6.31µM, Marburg entry inh inconclusive
COc1ccc(NC(=O)c2cccs2)cn1	Lassa entry inh inconclusive
CCOc1ccc(OCc2cccc(C(=O)N3CCCCCC3)c2)cc1	Lassa entry inh 3.55µM, Marburg entry inh inconclusive
O=C(Cc1cn2ccsc2n1)OCc1nc2ccccc2s1	none (no result: VACV mCherry inh)
OC(c1cccnc1)c1ccc2c(c1)CN(Cc1ccc(-c3ccccc3Cl)o1)CCO2 (stereo not drawn)	none (no result: Lassa entry inh, Marburg entry inh)
CCCCCCCC=CC1=CC2(C)CC1(C)C(CCCCCCC)CC2=O (stereo not drawn)	none (no result: VACV mCherry inh, Lassa entry inh, VACV Venus inh)
CC(Oc1ccc(Br)cc1)C(=O)Nc1nc(-c2ccccn2)cs1 (stereo not drawn)	VACV mCherry inh 12.6µM, Lassa entry inh inconclusive, VACV Venus inh inconclusive, Marburg entry inh inconclusive
O=C(Cc1cn2ccsc2n1)OCc1ccccc1	Lassa entry inh 5µM, Marburg entry inh 7.1µM (no result: VACV mCherry inh)
Cc1ccc(NC(=O)/C(C#N)=C/c2cn(CC(=O)NCc3ccco3)c3ccccc23)cc1C	none
O=c1[nH]/c(=C/c2ccc3c(c2)OCO3)c(=O)[nH]/c1=C/c1ccc2c(c1)OCO2	none (no result: Lassa entry inh, Marburg entry inh)
CC1CCC(C(C)C)C(OCC(O)CN2CCN(Cc3ccccc3)CC2)C1 (stereo not drawn)	Lassa entry inh 8.91µM, VACV Venus inh inconclusive, Marburg entry inh inconclusive (no result: VACV mCherry inh)
O=C(NC(=O)c1c(Cl)cccc1Cl)Nc1ccc(Oc2cccnc2)nc1	none
Fc1ccc(Nc2ccnc(Nc3ccc(F)cc3)n2)cc1	VACV mCherry inh 10µM, VACV Venus inh 11.2µM
COc1ccc(CCNC(=O)c2cc(C(=O)c3cc(C)ccc3O)cn(CCc3ccc(OC)cc3)c2=O)cc1	Lassa entry inh 2.82µM, Marburg entry inh inconclusive
CC(C)[C@@]1(NC(=O)[C@@H]2C[C@@H]3c4cccc5[nH]cc(c45)C[C@H]3N(C)C2)O[C@@]2(O)C3CCCN3C(=O)[C@H](Cc3ccccc3)N2C1=O (stereo partly drawn)	Marburg entry inh 5.62µM (no result: VACV mCherry inh, VACV Venus inh)
Cc1ccc(NC(=O)COC(=O)c2ccccc2OCC(=O)Nc2ccc(Br)cc2)c(C)c1	none (no result: Lassa entry inh, Marburg entry inh)
CC(=O)c1ccc(Oc2ccc(C(=O)c3ccc(C)c(C)c3)cc2[N+](=O)[O-])cc1	Lassa entry inh 1.5µM, Marburg entry inh inconclusive
COC(=O)c1c(Oc2ccc(C(C)=O)cc2)nnc(-c2ccccc2)c1-c1ccccc1	Lassa entry inh inconclusive, Marburg entry inh 6.3µM
Cc1nnc(SCC(=O)Nc2ccccc2NC(=O)CSc2nnc(C)s2)s1	none (no result: VACV mCherry inh)
O=C(COc1ccccc1-c1ccccc1)N/N=C/c1ccc2ccccc2c1	Lassa entry inh 1.78µM, VACV Venus inh inconclusive, Marburg entry inh inconclusive
CCC(C)(C)n1nnnc1C(C(C)C)N(Cc1cccnc1)Cc1ccco1 (stereo not drawn)	Marburg entry inh inconclusive
N#C/C(=C\c1c[nH]c2ccc(Br)cc12)c1ccccn1	VACV mCherry inh inconclusive, Lassa entry inh inconclusive, Marburg entry inh 13µM
COc1cc(CNc2ccc3[nH]c(=O)[nH]c3c2)ccc1OCc1ccccc1F	VACV mCherry inh inconclusive, VACV Venus inh inconclusive, Marburg entry inh inconclusive
O=C(O)c1cccc(NC(=S)NC(=O)c2ccc3ccccc3c2)c1	Lassa entry inh 0.79µM, Marburg entry inh inconclusive
O=C(Nc1ccccc1)Nc1ncc(C(F)(F)F)cc1Cl	none (no result: Lassa entry inh, Marburg entry inh)
CCCN1C(=O)c2ccccc2NC1c1ccc(OC)c(COc2cccc(C)c2C)c1 (stereo not drawn)	none (no result: Lassa entry inh, Marburg entry inh)
O=C(Nc1ccccc1C(=O)Nc1nnc(C(F)(F)F)s1)c1ccccc1	VACV mCherry inh inconclusive, Lassa entry inh 10µM, VACV Venus inh inconclusive, Marburg entry inh 4µM
OCCC1CN(CC(c2ccccc2)c2ccccc2)CCN1C1CCCC1 (stereo not drawn)	Lassa entry inh inconclusive, Marburg entry inh 13µM
COC(=O)[C@@]1(Cc2ccc(F)cc2)[C@H]2c3cc(C(=O)N(C)C)n(Cc4ccccc4)c3C[C@H]2CN1C(=O)c1ccccc1	Lassa entry inh inconclusive, VACV Venus inh inconclusive, Marburg entry inh 13µM
COc1cc(-c2nc3oc4ccccc4c(=O)c3c(=O)n2Cc2ccco2)cc(OC)c1OC	Lassa entry inh 6.3µM, Marburg entry inh 7.9µM
CCOc1ccc(NC(=S)N(CCCN2CCCC2)Cc2cccn2Cc2ccc(Cl)cc2)cc1	VACV mCherry inh inconclusive
Cc1ccc(N(Cc2ccccc2)C(=O)c2ccc(F)c(S(=O)(=O)N3CCOCC3)c2)cc1	Marburg entry inh inconclusive
O=S(=O)(NCCCCNS(=O)(=O)c1cccc2cccnc12)c1cccc2cccnc12	none (no result: Lassa entry inh, Marburg entry inh)
CC(=O)Nc1ccc(NC(=O)CSc2nc3ccccc3c(=O)n2CCCN2CCOCC2)cc1	none
O=C(NCCC1=CCCCC1)c1ccc(F)cc1	Lassa entry inh 10µM, Marburg entry inh inconclusive
O=c1[nH]c(=O)n(Cc2ccco2)c2c1C(C(F)(F)F)(C(F)(F)F)N=C(CCC1CCCCC1)N2	none (no result: VACV mCherry inh, VACV Venus inh)
